High-throughput results (PubChem)
esBAF inh: SWI/SNF esBAF complex inhibition; reporter increase, % at 12.5 µM; actives 2% (n = 350,000); mouse ES cells, Bmi1-luciferase knock-in reporter, 24 h; 100% = twice the neutral-well signal; in the data active = activation above about 40%; inconclusive = no clear call, values can overlap the other calls;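 also: 0% = median of the plate's neutral control wells and 100% = double that signal; a rise in the Bmi1 reporter signal indicates esBAF inhibition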
Vif imaging: HIV Vif inhibition | inhibition, % at 7.49 µM | HEK293T cells, Vif self-association by quenched fluorescence, imaging, 24 h | actives 0.35% (n = 340,000) | AID 602346; in the data active = inhibition above about 50%, passing the limit was not always enough; inconclusive = no clear call, values can overlap the other calls; inactive = below about 31%
GRIN3A LBD mod: NR3A (human) ligand-binding domain modulation; NR3A LBD differential scanning fluorimetry, Tm shift; 0% = protein alone, 100% = glycine-bound protein; Tm shift relative to glycine control, % at 25 µM; actives 2.5% (n = 340,000);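 active = melting temperature shift of at least 10% of the positive control shift, at one fixed dose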
SMARCA2 activ: increases SMARCA2 function in MMTV reporter cells; actives 1% (n = 370,000); MG213 cells, MMTV-luciferase reporter, dexamethasone, overnight; activation, % at 9.1 µM; in the data active = activation above about 7.8%;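 also: 0% = vehicle wells and 100% = reference activator wells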
NadD inh: NadD (S. aureus) enzyme inhibition. actives 0.78% (n = 360,000). AID 602399. inhibition, % at 20 µM. purified NadD enzyme, colorimetric absorbance read-out; in the data active = inhibition above about 26%
SKN-1 block: C. elegans SKN-1 inhibition; C. elegans VP596 Pgst-4::GFP/RFP ratio, acrylamide-induced, 24 h; inhibition, % at 21.8 µM; actives 0.49% (n = 360,000); AID 624304;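 active = interference check ratio from 0.5 to 1.5 plus GFP to RFP signal ratio inhibition reaching or exceeding a fixed threshold, cut at about 30% in these data, passing the limit was not always enough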
SMARCA2 conf: SMARCA2 activation, confirmation screen; shares compounds with SMARCA2 activ; MG213 cells, MMTV-luciferase with dexamethasone, luminescence, overnight; MG213 cells expressing E1A, Rb sequestered; DMSO wells 0%, reference activator 100%; activation, % at 9.1 µM; actives 30% (n = 3,500); AID 652260;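 active = activation above its plate's cutoff, the mean activation of tested wells plus 3 SD, cut at about 7.9% in these data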
VP16 Luc act: activates GAL4-VP16 luciferase, flagging SMARCA2 activator hits. shares compounds with SMARCA2 activ. HEK293 GAL4-VP16 pG5luc reporter, luciferase luminescence; scaled: DMSO wells 0%, SAHA wells 100%. activation, % at 9.1 µM. actives 41% (n = 3,500). AID 686939;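 active = activation above the solvent-only control well mean plus 3 SD, averaged across control plates, cut at about 5.2% in these data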
* hit, by the source's call; u = inconclusive; x = no result given; ! = not confirmed by another sample. Rows were chosen to be rich in hits. Some 5.2% of all compounds tested hit in one or more screens of this group.

SMILES	esBAF inh	Vif imaging	GRIN3A LBD mod	SMARCA2 activ	NadD inh	SKN-1 block	SMARCA2 conf	VP16 Luc act
O=C(CCC(=O)c1cccs1)NC(c1ccccc1)c1ccccc1	-8	4	-1	9.0*	2	16	-1	0
O=C(Nc1nc2ccc(F)cc2s1)C1CCCO1 (centres undefined)	99*	-6	-15	10*	-3	-3	12*	5.5*
O=C(Nc1ccc(-c2cn3ccccc3n2)cc1)c1cccs1	x	0	25*	8.1*	7	22	28*	14*
CCCC#Cc1cnc2c(c1)C(=O)N([C@@H](C)CO)C[C@H](C)[C@@H](CN(C)C(=O)Nc1cc(F)ccc1F)O2	2	x	x	x	x	x	x	x
Cc1nc(NCC2CCCO2)[nH]c(=O)c1CCC(C)C (centres undefined)	0	-44	-1	-3	-2	8	x	x
C[C@@H]1CN([C@H](C)CO)S(=O)(=O)c2ccc(C#Cc3ccccn3)cc2O[C@H]1CN(C)Cc1ccccc1	10	x	x	x	x	x	x	x
Cc1ccc(C(=O)Nc2ccc(O)c(C(=O)O)c2)o1	10	1	5	9.3*	9	-10	4	1
Clc1ccc(-c2nnc(-c3ccco3)o2)cc1	60*	x	-5	13*	-10	74*	8.0*	8.3*
Cc1ccccc1C(=O)NNC(=O)c1ccoc1C	10	3	0	-2	-8	-18	x	x
Cc1cccn2c(=O)c(/C=C(\C#N)C(=O)NCc3ccco3)c(N3CCOCC3)nc12	x	-7	-21	11*	-1	-11	1	1
CN1CCN(C(=O)C[C@@H]2CC[C@@H]3[C@H](COC[C@@H](O)CN3C(=O)C3CCOCC3)O2)CC1	-8	x	x	x	x	x	x	x
Cc1ccn(-c2ccc(NC(=O)c3cccs3)cc2)n1	17	4	26*	8.0*	-1	7	9.0*	7.9*
CCOC(=O)c1csc(-c2ccc3c(c2)CCO3)n1	x	1	1	16*	0	28	3	6.7*
O=C(Nc1ccc(Oc2ncnc3cc(Cl)ccc23)nc1)c1ccc(F)cc1	x	x	6	x	x	x	x	x
O=C(COc1ccc(F)cc1Br)N1CCc2ccccc21	24	8	0	12*	-4	-24	6	14*
COc1cccc(CC(=O)Nc2nc(C)cs2)c1	-7	-5	1	8.6*	-5	-2	4	2
O=C(NCCC1=CCCCC1)NC1CCCCC1	16	4	-1	8.7*	-2	55*	8.1*	8.7*
COc1ccc(/C=N/Nc2nccnc2Cl)cc1	-50	2	12*	8.7*	1	8	5	12*
CO[C@H]1CN(C)C(=O)c2cc(NS(=O)(=O)CC(F)(F)F)ccc2OC[C@@H](C)N(CC2CCCCC2)C[C@@H]1C	-1	x	x	x	x	x	x	x
CS(=O)(=O)N(CC(=O)N1CCCCCC1)c1ccc2c(c1)OCCO2	1	30	1	8.0*	7	14	-3	1
COc1ccc(NC(=O)Nc2ccc3c(c2)CC(=O)N([C@H](C)CO)C[C@@H](C)[C@H](CN(C)C(=O)Nc2ccc4c(c2)OCO4)O3)cc1	-1	x	x	x	x	x	x	x
C[C@H](CO)N1C[C@H](C)[C@@H](CN(C)C(=O)C2CCOCC2)Oc2ncc(C#CC3(O)CCCC3)cc2C1=O	-3	x	x	x	x	x	x	x
CC1CCCC(C)N1CCCNC(=O)c1ccc2nc(N3CCCCC3)sc2c1 (centres undefined)	72*	8	2	18*	-7	4	9.8*	17*
C[C@H](CO)N1C[C@H](C)[C@@H](CN(C)Cc2ccc3c(c2)OCO3)Oc2ccc(NC(=O)Nc3ccc(C(F)(F)F)cc3)cc2CC1=O	-1	x	x	x	x	x	x	x
C[C@H]1CN([C@@H](C)CO)C(=O)Cc2cc(NC(=O)C3CC3)ccc2O[C@@H]1CN(C)S(=O)(=O)c1ccc(F)cc1	2	x	x	x	x	x	x	x
SMILES	esBAF inh	Vif imaging	GRIN3A LBD mod	SMARCA2 activ	NadD inh	SKN-1 block	SMARCA2 conf	VP16 Luc act
CCNC(=O)C[C@@H]1CC[C@H]2[C@@H](COc3ccc(NS(C)(=O)=O)cc3C(=O)N2C)O1	-1	x	x	x	x	x	x	x
C[C@H]1CN([C@@H](C)CO)C(=O)Cc2cc(NC(=O)CCC(F)(F)F)ccc2O[C@@H]1CN(C)C	-3	x	x	x	x	x	x	x
Cc1ccc(NC(=O)CCn2c(=O)oc3ccccc32)cc1	2	x	-1	-1	-2	0	x	x
C[C@@H]1CN([C@H](C)CO)C(=O)c2cc(NC(=O)c3ccccc3)ccc2O[C@@H](C)CCCCO[C@@H]1CN(C)C(=O)CCCN(C)C	-3	x	x	x	x	x	x	x
C[C@H]1CCCCO[C@H](CN(C)C(=O)C2CCCCC2)[C@@H](C)CN([C@@H](C)CO)C(=O)c2cc(NS(=O)(=O)c3cccs3)ccc2O1	1	x	x	x	x	x	x	x
CC(=O)Nc1cccc(-c2csc(C(O)c3ccc(F)cc3)n2)c1 (centres undefined)	18	-3	x	3	-4	9	x	x
CN1CCN(Cc2nc3ccccc3c(=O)n2Cc2nc(-c3ccc4ccccc4c3)cs2)CC1	x	-2	1	8.2*!	3	7	21*	0
O=C(C[C@H]1C=C[C@@H](NC(=O)Cc2cccnc2)[C@@H](CO)O1)Nc1ccccc1	6	x	x	x	x	x	x	x
CCCOC(=O)c1cc(-c2ccc(/C=C3/C(=O)N(C)C(=O)C(C#N)=C3C)o2)ccc1Cl	-1	-4	-5	x	11	2	x	x
Cc1ccc(C(=O)O/N=C(\N)Cc2cccs2)cc1[N+](=O)[O-]	28	7	2	8.2*	0	14	3	3
Cc1cccc(NC(=O)CSc2nnc(CNC(=O)c3ccco3)n2C)c1C	-1	-2	1	-2	-6	12	x	x
O=C(/C=C/c1ccco1)Nc1ccccn1	x	11	-5	0	-2	11	x	x
COc1ccc(C(=O)N2CCCC(O)C2)cc1OC1CCN(C(C)C)CC1 (centres undefined)	x	-2	3	8.2*	-1	5	4	1
Cc1nc(-c2ccccc2)nc2[nH]c(=O)n(-c3ccccc3)c(=O)c12	43*	3	-1	11*	5	10	3	6.3*
COCC#Cc1ccc2c(c1)O[C@H](CN(C)C(=O)CN(C)C)[C@H](C)CN([C@@H](C)CO)S2(=O)=O	-1	x	x	x	x	x	x	x
CNc1ccc(/C=C(\C#N)c2ccccn2)cc1[N+](=O)[O-]	74*	-6	-4	13*	2	48	13*	8.0*
CC(C)Cc1cc(C(=O)NCc2cccs2)no1	65*	-3	-4	13*	1	11	7	14*
CCCOc1ccc(N2C(=O)CC(SCCN)C2=O)cc1 (centres undefined)	-5	-1	-1	10*	4	-9	7.9*	6.6*
CN1CCN(c2ccc(Nc3ccnc4cc(Cl)ccc34)cc2)CC1	-10	3	-2	16*	-5	12	28*	0
